PLK1 PBD inh = qHTS for Inhibitors of PLK1-PDB (polo-like kinase 1 - polo-box domain): Primary Screen | Potency, µM, inactives show max response, negative = inhibition, actives largely listed as inhibitors | Plk1 PBD binding of FITC phosphopeptide, fluorescence polarization | 360,000 tested, 2.8% active; also: potency is read from the fitted curve at half-maximal effect; series mostly up to about 57 µM; % is scaled to controls: 0 for no effect and ±100 for the full control effect; nearly all actives have a fitted effect of over 65% in size
BAZ2B inh = qHTS Assay for Inhibitors of BAZ2B. Potency, µM (titrated, usually from 114 µM), inactives show at the top dose activity change, negative = inhibition, most hits filed as inhibitors. 360,000 tested, 4.4% active. Bromodomain adjacent to zinc finger domain protein 2B (Homo sapiens), Q9UIF8. AlphaScreen BAZ2B-H3K14Ac peptide displacement; also: potency is read from the fitted curve at half-maximal effect; % is scaled to controls: 0 for no effect and ±100 for the full control effect; nearly all actives have a fitted effect of over 60% in size
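Inhibition is scored as reduced AlphaScreen emission. The BAZ2B/b-H3(5-23)K14Ac complex (50 nM each) in PBS pH 7.4, 0.01% Tween-20 meets compound (up to 110 uM) for 30 min at RT before bead addition.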
HP1b chromo inh = HTS for Inhibitors of HP1-beta Chromodomain Interactions with Methylated Histone Tails. AlphaScreen HP1-beta / biotin-H3K9me3 peptide binding. AID 540317, 2011. Chromobox protein homolog 1 (Homo sapiens), P83916. 390,000 tested, 0.56% active. Potency, µM (highest dose often 114 µM), for the others: at the top dose activity change, negative = inhibition, usual class: inhibitors; also: potency is read from the fitted curve at half-maximal effect; nearly all actives have a fitted effect of over 70% in size
Target sequence (P83916 whole entry, looked up): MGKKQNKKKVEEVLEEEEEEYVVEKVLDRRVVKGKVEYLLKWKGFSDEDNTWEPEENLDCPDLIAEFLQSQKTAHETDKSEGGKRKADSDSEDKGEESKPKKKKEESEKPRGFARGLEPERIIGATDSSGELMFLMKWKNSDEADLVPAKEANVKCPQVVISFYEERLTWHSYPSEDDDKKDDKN
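Compound inhibition of the preformed complex between 50 nM HP1-beta and 50 nM biotinylated H3K9me3 peptide was read by AlphaScreen. Buffer was PBS pH 7.4 with 0.01% Tween-20. Incubations ran 30 min at room temperature, with 10 ug/mL donor/acceptor beads.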
G9a inh = qHTS Assay for Inhibitors of Histone Lysine Methyltransferase G9a; Histone-lysine N-methyltransferase EHMT2 (Homo sapiens), Q96KQ7; G9a H3K9 monomethylation, AlphaScreen, 2 h; Potency, µM (highest dose often 102 µM), for inactives: top-dose activity, negative = inhibition, usual class: inhibitors; 350,000 tested, 8.8% active; AID 504332, 2011; also: potency is read from the fitted curve at half-maximal effect; % is scaled to controls: 0 for no effect and ±100 for the full control effect; nearly all actives have a fitted effect of over 75% in size
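Compounds were preincubated with 20 nM G9a for 15 min, after which biotinylated H3K9 peptide (500 nM) and SAM (20 uM) started a 2 h room-temperature reaction. Monomethylated product was quantified by antibody-based AlphaScreen chemiluminescence.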
JMJD2A Tudor = qHTS Assay for Inhibitors of JMJD2A-Tudor Domain. Lysine-specific demethylase 4A (Homo sapiens), O75164. AlphaScreen JMJD2A-Tudor / H3K4me3 peptide binding. Potency, µM (top dose mostly 114 µM), without a hit: at the top dose activity change, negative = inhibition, most hits filed as inhibitors. 390,000 tested, 4.4% active. AID 504339, 2011; also: potency is read from the fitted curve at half-maximal effect; % is scaled to controls: 0 for no effect and ±100 for the full control effect; nearly all actives have a fitted effect of over 50% in size
PI5P4K alpha inh = qHTS for Inhibitors of phosphatidylinositol 5-phosphate 4-kinase (PI5P4K) | max response, % | 330,000 tested, 1.2% active | AID 652105, 2013 | Phosphatidylinositol 5-phosphate 4-kinase type-2 alpha (Homo sapiens), P48426 | PI5P4Kalpha enzyme, ADP-Glo luminescence, 60 min; hits give low values; active = max response of -50% or lower; inconclusive = between -30% and -50%; inactive = -30% or higher; also: value at the top dose of about 77 µM; % is scaled to controls: 0 for no effect and ±100 for the full control effect
Target sequence (P48426 whole entry, looked up): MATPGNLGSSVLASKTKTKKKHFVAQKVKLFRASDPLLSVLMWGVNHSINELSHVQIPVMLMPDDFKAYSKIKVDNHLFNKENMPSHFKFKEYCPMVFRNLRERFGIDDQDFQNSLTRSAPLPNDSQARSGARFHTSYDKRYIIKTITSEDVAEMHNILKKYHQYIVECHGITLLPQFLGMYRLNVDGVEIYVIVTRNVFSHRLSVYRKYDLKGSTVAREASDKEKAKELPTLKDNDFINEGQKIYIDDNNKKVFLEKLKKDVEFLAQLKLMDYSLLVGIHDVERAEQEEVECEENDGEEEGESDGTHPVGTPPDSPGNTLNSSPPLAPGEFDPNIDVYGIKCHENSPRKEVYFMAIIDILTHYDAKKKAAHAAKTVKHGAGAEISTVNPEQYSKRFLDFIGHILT
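Single end-point luminescence (ADP-Glo) quantified ADP from PI5P4Kalpha turnover; ATP 5 microM final, 1 h at RT, 0.1% CHAPS and 0.28 mM EGTA in HEPES pH 7.4.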
Active calls of the source: *; [ ] = remark or other dose. Only some compounds are listed: those with a hit (about 12% of all), similar ones and a draw of the others. Unless noted, calls follow the shape of the dose curve; as a rule, active = well fitted curve in the direction sought with a large enough effect; inconclusive = small, poorly fitted or top-dose-only effect, or another doubt; inactive = no such curve, though single readings can be large; an effect the other way counts as inactive or inconclusive.

How did COc1ccc(OC(=O)c2ccc(Cl)cc2)c(C(C)=O)c1 do in these assays?
PLK1 PBD inh: -7%; BAZ2B inh: 104%; HP1b chromo inh: 11%; G9a inh: 74%; JMJD2A Tudor: 5%; PI5P4K alpha inh: -4

What do the screens show for `CCn1ccnc1CNCc1cn(-c2cc(C)ccc2C)nc1-c1ccccc1`?
PLK1 PBD inh: inconclusive; BAZ2B inh: 40µM*; HP1b chromo inh: 10%; G9a inh: -10%; JMJD2A Tudor: inconclusive; PI5P4K alpha inh: -4

How did COc1ccc(-c2cn3nc(N4CCCC(C(=O)NCc5ccccc5C)C4)sc3n2)cc1 (configuration not stated) do in these assays?
BAZ2B inh: -11%; HP1b chromo inh: -17%; G9a inh: inconclusive; JMJD2A Tudor: inconclusive

What do the screens show for `c1ccc(-c2cnc(CSc3ncnc4sccc34)o2)cc1`?
PLK1 PBD inh: inconclusive; BAZ2B inh: 5%; HP1b chromo inh: 89%; G9a inh: 14µM*; JMJD2A Tudor: -1%; PI5P4K alpha inh: -6

Results for CC(Cc1n[nH]c(=S)o1)c1ccccc1 (configuration not stated) ?
PLK1 PBD inh: 24µM*; BAZ2B inh: inconclusive; HP1b chromo inh: 33%; G9a inh: 8.9µM*; JMJD2A Tudor: inconclusive; PI5P4K alpha inh: -22

Results for COc1ccc2c(c1)Sc1ccccc1N2CCN(C)C ?
PLK1 PBD inh: -5%; BAZ2B inh: 25µM*; HP1b chromo inh: 32µM*; G9a inh: inconclusive; JMJD2A Tudor: inconclusive; PI5P4K alpha inh: -4

How did Cc1nn(-c2ccccc2)c2c1C(c1cccnc1)N1C=C(S(=O)(=O)N3CCCCC3)C=CC1=N2 (configuration not stated) do in these assays?
PLK1 PBD inh: -3%; BAZ2B inh: -36%; HP1b chromo inh: -30%; G9a inh: 79µM*; JMJD2A Tudor: inconclusive; PI5P4K alpha inh: -3

How did CCc1ccc(NC(=O)c2ccc3oc(=O)n(Cc4ccccc4)c3c2)cc1 do in these assays?
BAZ2B inh: -5%; HP1b chromo inh: 30%; G9a inh: 21%[59 µM]; JMJD2A Tudor: -13%

What do the screens show for `CC(C)C[C@H]1CN([C@@H](CC(C)C)CN2CCC[C@H]2CN2C(=O)C(=O)NC[C@@H]2Cc2ccc(O)cc2)C(=O)C(=O)N1CC1CCCCCC1`?
PLK1 PBD inh: -13%; PI5P4K alpha inh: 4

What do the screens show for `Cc1cc2oc(C(=O)N(Cc3ccc(N(C)C)cc3)CC3CCCO3)c(C)c2cc1Cl` (configuration not stated)?
BAZ2B inh: 14µM*; HP1b chromo inh: -21%; G9a inh: 14µM*; JMJD2A Tudor: 22µM*

What do the screens show for `COCCCNC(=S)N1CCN(S(=O)(=O)c2ccc(OC)cc2)CC1`?
PLK1 PBD inh: 21µM*; BAZ2B inh: -10%; HP1b chromo inh: inconclusive; G9a inh: 17%; JMJD2A Tudor: -26%[11.4 µM]; PI5P4K alpha inh: 9

What do the screens show for `Cc1ccc(-n2cccc2C(=S)N=P(N(C)C)(N(C)C)N(C)C)cc1`?
PLK1 PBD inh: inconclusive; BAZ2B inh: inconclusive; HP1b chromo inh: -27%; G9a inh: inconclusive; JMJD2A Tudor: 35µM*; PI5P4K alpha inh: -16

How did CCN1CCN(C(=S)Nc2ccc(Cl)cc2)CC1 do in these assays?
PLK1 PBD inh: -1%; BAZ2B inh: -1%; HP1b chromo inh: 41%; G9a inh: -36%; JMJD2A Tudor: -9%; PI5P4K alpha inh: 2

Results for COc1ccc(NC(=S)NCCSc2ccc(Cl)cc2)c(OC)c1 ?
PLK1 PBD inh: inconclusive; BAZ2B inh: inconclusive; HP1b chromo inh: -21%; G9a inh: 13µM*; JMJD2A Tudor: -33%; PI5P4K alpha inh: 9

Results for Cc1nn(-c2ccccc2)c(Cl)c1/C=N/Nc1ccc(S(=O)(=O)Nc2ccccc2C(=O)O)cc1[N+](=O)[O-] ?
PLK1 PBD inh: 27µM*; BAZ2B inh: 14µM*; HP1b chromo inh: inconclusive; G9a inh: 20µM*; JMJD2A Tudor: 50µM*

How did O=C(Nc1nn[nH]n1)c1cccc(Oc2ccccc2)c1 do in these assays?
PLK1 PBD inh: -10%; BAZ2B inh: 12%; HP1b chromo inh: 30%; G9a inh: 40µM*; JMJD2A Tudor: inconclusive; PI5P4K alpha inh: -20

How did O=C(CC1Sc2ccccc2NC1=O)Nc1cccc(C(=O)O)c1 (configuration not stated) do in these assays?
PLK1 PBD inh: -13%; BAZ2B inh: 56µM*; HP1b chromo inh: inconclusive; G9a inh: 40µM*; JMJD2A Tudor: 50µM*; PI5P4K alpha inh: inconclusive

How did COc1cccc(Cc2nc3ccccc3nc2SCC(=O)NCCc2ccccc2)c1 do in these assays?
BAZ2B inh: 13%; HP1b chromo inh: 21%[57 µM]; G9a inh: inconclusive; JMJD2A Tudor: -17%

Results for c1ccc2c(NCCN3CCOCC3)nc(-c3ccc4c(c3)OCO4)nc2c1 ?
G9a inh: -42%[0.501 µM]

Results for Cc1cccc(C=NOCCc2ccccc2)n1 ?
PLK1 PBD inh: 3%; HP1b chromo inh: 58%; JMJD2A Tudor: 32%; PI5P4K alpha inh: -2

Results for Cc1ccc(NC(=O)c2cccnc2)cc1S(=O)(=O)N(C)C ?
PLK1 PBD inh: -14%; BAZ2B inh: -9%; HP1b chromo inh: 12%; G9a inh: 7%; JMJD2A Tudor: -11%; PI5P4K alpha inh: 9

How did O=C(OCCNC(=O)c1cc2ccccc2oc1=O)c1cccnc1 do in these assays?
PLK1 PBD inh: -3%; BAZ2B inh: -8%; HP1b chromo inh: 39%; G9a inh: inconclusive; JMJD2A Tudor: -1%

Results for CC1=CC(C)(C)Nc2ccc(OC(=O)CN3C(=O)CCC3=O)cc21 ?
PLK1 PBD inh: -6%; BAZ2B inh: -5%; HP1b chromo inh: 14%; G9a inh: 9%[12.7 µM]; JMJD2A Tudor: -6%

What do the screens show for `COc1cc(NC(=O)COC(=O)CNC(=O)c2ccc(C)s2)cc(OC)c1`?
PLK1 PBD inh: 24µM*; BAZ2B inh: -4%; HP1b chromo inh: inconclusive; G9a inh: -1%; JMJD2A Tudor: -8%[11.4 µM]; PI5P4K alpha inh: -9

Results for O=C(CN1C(=O)C(c2ccccc2)Oc2cccnc21)NCc1ccccc1F (configuration not stated) ?
PLK1 PBD inh: 7.5µM*; BAZ2B inh: -23%; HP1b chromo inh: 18%; G9a inh: -7%[59 µM]; JMJD2A Tudor: 20µM*; PI5P4K alpha inh: inconclusive
